# Data as given in ChEMBL document CHEMBL4513216, “Probing the Open Global Health Chemical Diversity Library for Multistage-Active Starting Points for Next-Generation Antimalarials” (ACS Infect Dis, 2020).
# The campaign covered roughly 69,000 compounds. About 8,600 (12%) showed an effect of 50% or more. The sample as a whole holds a higher share of strong results than the screen did.
# Tested on: Plasmodium berghei
# Test: Screen against P. berghei liver stage (PbLuc), transformed with Luciferase, at 10uM
# Type: functional, HepG2
# Conditions: tested at 10 uM
row,SMILES,INHIBITION [%]
1,CCc1cc(=O)n(CC(=O)N2CCC(C)CC2)c(-c2cccc(F)c2)n1,17.6
2,Cc1cnccc1CNCc1ccc(OC23CCCN(CC2)C3)cc1 (centres undefined),21.525
3,O=C1CC(NCc2cnc(-c3cccs3)nc2)CN1c1ccccc1 (centres undefined),8.92
4,Cn1cnnc1-c1ccnc(NCc2ccc3c(c2)OCCO3)c1,42.3
5,Cc1cccc(CN2CCOC3(CCCN(CC(=O)N(C)C)C3)C2)n1 (centres undefined),59.3
6,COCCN1CC[C@@H]2OC[C@H](C(=O)NCc3cccs3)C[C@@H]2C1,41.5
7,Cc1cc(C)n(CC2CCCN2C(=O)Cc2c(C)nn(C)c2C)n1 (centres undefined),-43.5
8,CCC1CN(C(=O)c2csc3nc(-c4ccc(Cl)cc4)cn23)CCN1 (centres undefined),56.1
9,COCCOc1ncccc1C(=O)N(C)c1nccs1,45.2
10,CCCn1ncc(C(=O)N2CCCC(OCc3ccccn3)C2)c1C (centres undefined),-38.6
11,CC(C)c1nsc(N2CCSCC2)n1,-8
12,COc1ccc(Br)c(C(=O)NC(CC(=O)O)c2cccs2)c1 (centres undefined),33.8
13,CC(C)COCC1CN(Cc2ccsc2)Cc2ncn(C)c21 (centres undefined),16.4
14,Cc1noc([C@@]23CCO[C@@H]2CCN(Cc2scnc2C)C3)n1,18.6
15,O=c1cc(C2CCNCC2)nc(Cc2cccc(Cl)c2)[nH]1,52.2
16,Cn1cc(C2CCCN2C(=O)CCc2cnn(-c3ccccc3)c2)cn1 (centres undefined),5.03
17,CC(Sc1nnnn1C1CCOCC1)C(=O)NC1CCCCC1 (centres undefined),3.47
18,c1ccc(C2CCCN(c3ncnc4c3CCNC4)CC2)cc1 (centres undefined),83.9
19,CCO[C@@H]1CCN(C(=O)c2ccnnc2)[C@@H]1Cc1cnn(C)c1,69.5
20,CCc1ccc(C(=O)N2CCCC(CNS(C)(=O)=O)C2)o1 (centres undefined),-26.6
21,CCNC(c1ccc(Br)cc1)c1cccnc1 (centres undefined),3.15
22,COc1ccc(C2Nc3ccccc3C3=NCCCN32)cc1OC (centres undefined),54
23,Cc1nc(C)c(Cc2nc(C3CC3)n[nH]2)c(=O)[nH]1,29
24,COc1cccc(CNC(C)Cn2cccn2)c1OC (centres undefined),20.9
25,CN1CCN(CCO)C(=O)C12CCN(c1nccs1)CC2,23.1

row,SMILES,INHIBITION [%]
1,COc1c(CNCc2ccc(C(=O)N3CCCC3)cc2)c(C)nn1C,64.9
2,COc1c(CNCc2cccnc2N2CCCCC2)c(C)nn1C,-91.6
3,CCN1CCCn2c(nc(CNC(=O)c3ccsc3)cc2=O)C1,58
4,Cc1nc(CN2CCCn3c(nc(Cn4cncn4)cc3=O)C2)cs1,51.2
5,CCN1CC2(CC1=O)CN(Cc1ccncc1)CCN(C(=O)C(C)C)C2 (centres undefined),38.5
6,Cc1cc(NC(=O)N2CCN(c3cccs3)CC2)ccc1C(N)=O,41
7,Cc1nnc(NC(=O)NCc2ccc(F)cc2)s1,-162
8,C=C(C)CN1CCN(Cc2nccn2C)C(C)C1 (centres undefined),42.45
9,CCN(C(=O)CS(=O)(=O)c1cc(OC)c(OC)cc1C)C1CC1,33.7
10,Cc1cccc(N2CC[C@@H]3[C@@H](CO[C@H]3CNC(=O)c3ccco3)C2)n1,-44.2
11,CCN1Cc2cc(OC)ccc2N(CC(C)(C)O)CCC1=O,17.7
12,Cc1ccc(C(=O)N(C)Cc2ccc3c(c2)OCCO3)c(=O)[nH]1,-11.6
13,Cn1nccc1NC(=O)c1cccc(CN2C[C@H]3CC[C@@H](C2)N3)c1,6.09
14,O=c1c(NCc2ccccn2)c(NCC(O)CN2CCOCC2)c1=O (centres undefined),50.8
15,O[C@@H]1CN(CC2CC2)CC[C@H]1N1CCN(c2ccccc2F)CC1,53.6
16,CCc1ncc2c(n1)CN(Cc1cc(C)on1)CC2,35.4
17,CN(c1ccc(-c2nc(C3CC3)no2)cn1)C1CCOCC1,-99.6
18,CCc1nc(C2CCCN2CCn2cncn2)no1 (centres undefined),16.7
19,O=C1CC(C(=O)NCc2ccccc2Oc2ccccc2F)CCN1 (centres undefined),8.38
20,CCn1nc2c(cc1=O)CN(CCOc1ccccc1C#N)CC2,2.4
21,CC(C)=CCCC1(C)CCC(=O)N(CCc2nc(N)cc(O)n2)C1 (centres undefined),21.5
22,CCOCCN1CCN(c2ncccc2C#N)CC1CC (centres undefined),4.03
23,CC(=O)NCCNC(=O)c1cc(COc2ccccc2)[nH]n1,-3.83
24,CC(C)N1[C@H](Cn2cncn2)C[C@@H]2CN(Cc3cccs3)CC[C@@H]21,57.5
25,CO[C@H]1CC[C@H]2[C@H]1OCCN2C(=O)CC1=CCCCC1,32.5

row,SMILES,INHIBITION [%]
1,O=C1CCC2(CCN(S(=O)(=O)c3ccccc3)CC2)N1CC1CC1,-51.6
2,CC(c1nc(C2CC2)no1)N1CCN(Cc2nnc(C3CC3)o2)CC1 (centres undefined),-51.5
3,O=C(Nc1ccncc1)N(CCO)Cc1ccsc1,-42.2
4,O=C(C1CCCC1)N1CC2(CCNC2)OCc2ccccc21 (centres undefined),11
5,Cc1ccccc1OC1CCN(C(=O)c2c[nH]c(=O)[nH]c2=O)CC1,60.4
6,CCC[C@@H]1CN(c2ncnc3sccc23)C[C@H]1NS(C)(=O)=O,27.2
7,CCCc1ccc(CN2C[C@H]3C(=O)N(CC4CC4)C[C@@]3(C(=O)O)C2)o1,6.28
8,O=C(NCc1ccccc1)N1CCc2ncnc(NC3CC3)c2CC1,40.3
9,Cc1ccc(N2C[C@@H](CN3CCOCC3)[C@@H](CO)C2)nn1,20.4
10,O=C1COc2ccc(S(=O)(=O)NCCC3=CCCCC3)cc2N1,-13.6
11,COc1ccncc1NCc1ccsc1,71.3
12,N#Cc1ccccc1N1CCN(CCC(=O)N2CCOCC2)CC1,-29.4
13,CN1CCC2(CC1)CN(C(=O)c1cccnc1)c1ccc(Cl)cc12,26.7
14,CN(Cc1cccs1)S(=O)(=O)c1ccc(C(F)(F)F)nc1,35.1
15,Cn1nc(C2CCNC2)c2c(C(=O)NCC(F)(F)F)cc(C3CC3)nc21 (centres undefined),47.4
16,CCCC(=O)N(CCCN1CCOCC1)c1nc2c(C)c(C)ccc2s1,60.1
17,COc1ccc(-c2cnc(N)nc2C2CCCNC2)cc1 (centres undefined),23.9
18,CC1c2ncc(COc3cccnc3)n2CCN1C(=O)Cc1ccco1 (centres undefined),-36.3
19,CC(C)c1noc(C2CC(=O)N(CCN(C)C)C2)n1 (centres undefined),16.5
20,Cc1ccccc1CS(=O)(=O)c1nnc(C(C)NC(=O)OC(C)(C)C)o1 (centres undefined),46.6
21,O=C(c1ccnn1-c1ccc2ccccn12)N1CCOCC1,13.1
22,CC(C)NC1CCCc2nc(-c3ccccc3)ncc21 (centres undefined),-36.3
23,CCN1CCCC1(C)c1nc(C)cc(N)n1 (centres undefined),-2.09
24,CC(CNC(=O)c1c[nH]nn1)Oc1ccc(Cl)cc1 (centres undefined),51.6
